Source: PubChem BioAssay (NCATS)
Inconclusive results are not listed. Activity calls are given as the source filed them. Unless noted, calls come from the whole dose curve; as a rule, active = well fitted curve in the direction sought with a large enough effect; inconclusive = small, poorly fitted or top-dose-only effect, or another doubt; inactive = no such curve, though single readings can be large; an effect the other way counts as inactive or inconclusive.

How the values were obtained:
[1] = AP1 Signaling Pathway (AID 357; active = well fitted curve in either direction with a large enough effect, not every such curve was filed as active;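 note: ME-180 reporter cells stimulated with EGF at its EC50 level; % is set by controls: 0 for no effect and ±100 for the full control effect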); conditions: ME-180 (cervical carcinoma) AP-1-bla reporter, EGF-induced, beta-lactamase ratio, 5 h; at 7.69 µM (top of the series) unless noted
Method in brief: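 Cells are seeded overnight, exposed to compound titrations and an EC50 level of EGF for 5 hours at 37 °C, then loaded with CCF4 dye for 2.5 hours. Beta-lactamase activity under the AP-1 element is read as a blue/green ratio.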

[2] = NFAT Signaling Pathway (AID 444; active = well fitted curve in either direction with a large enough effect, not every such curve was filed as active;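 note: carbachol stimulus at about its EC50 of 1 µM final; % is set by controls: 0 for no effect and ±100 for the full control effect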); conditions: Jurkat NFAT-bla M1, carbachol, beta-lactamase ratio, 5 h; at 7.69 µM (top of the series) unless noted
Method in brief: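 Jurkat cells carrying an NFAT-driven β-lactamase reporter and co-transfected muscarinic M1 receptor were treated with compound plus carbachol (1 uM final, an EC50 level) for 5 h at 37 °C. CCF4 loading followed for 1 h at RT; 460/530 nm ratio gave %activity.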

[3] = biological target: Glucocorticoid receptor (Homo sapiens) (UniProt P04150); assay: GR-GFP Redistribution (AID 450;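 active = compounds whose dose series gives a full or clear partial fitted curve of increased nuclear translocation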; note: potency is the fitted concentration of half-maximal effect); conditions: U2OS GR-GFP nuclear translocation, laser cytometry, 2 h
Chain of Glucocorticoid receptor (Homo sapiens) (P04150 whole entry, looked up, the tested form may be a part): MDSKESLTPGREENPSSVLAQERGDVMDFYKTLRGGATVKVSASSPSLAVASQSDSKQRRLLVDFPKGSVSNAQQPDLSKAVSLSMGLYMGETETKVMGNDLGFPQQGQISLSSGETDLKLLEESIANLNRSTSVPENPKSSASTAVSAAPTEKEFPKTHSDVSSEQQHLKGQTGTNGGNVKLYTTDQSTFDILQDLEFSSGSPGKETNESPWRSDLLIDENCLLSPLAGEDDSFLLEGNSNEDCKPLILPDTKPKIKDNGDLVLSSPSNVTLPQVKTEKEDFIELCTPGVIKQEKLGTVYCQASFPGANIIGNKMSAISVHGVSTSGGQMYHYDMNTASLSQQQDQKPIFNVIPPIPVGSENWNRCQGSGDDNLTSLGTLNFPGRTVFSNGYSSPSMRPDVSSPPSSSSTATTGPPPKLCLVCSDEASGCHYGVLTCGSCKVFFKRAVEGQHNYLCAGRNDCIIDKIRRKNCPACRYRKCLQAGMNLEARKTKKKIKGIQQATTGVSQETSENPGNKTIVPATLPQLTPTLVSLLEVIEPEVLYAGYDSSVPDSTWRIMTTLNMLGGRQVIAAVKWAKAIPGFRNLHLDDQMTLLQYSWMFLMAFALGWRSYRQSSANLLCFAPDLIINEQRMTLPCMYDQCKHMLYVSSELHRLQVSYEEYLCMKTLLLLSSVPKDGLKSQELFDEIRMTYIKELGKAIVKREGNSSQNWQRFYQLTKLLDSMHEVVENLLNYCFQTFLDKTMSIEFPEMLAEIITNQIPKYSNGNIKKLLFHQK

[4] = biological target: Glucocorticoid receptor (Homo sapiens) (UniProt P04150); assay: GR-EFC Redistribution (AID 451; calls by dose curve; note: potency is the fitted concentration of half-maximal effect); conditions: CHO-K1 GR-EFC translocation, beta-gal luminescence, 2 h
Method in brief: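 CHO-K1 cells stably expressing nuclear-localized β-gal enzyme acceptor and GR fused C-terminally to the enzyme donor fragment; ligand-driven nuclear translocation restores β-gal by complementation. Compounds titrated up to 46 uM final, 2 h at 37 °C; luminescence read.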

[5] = biological target: Ubiquitin carboxyl-terminal hydrolase 1 (Homo sapiens) (UniProt O94782); assay: Inhibitors of USP1/UAF1: Pilot qHTS (AID 504865);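 note: rhodamine fluorescence freed from ubiquitin-rhodamine substrate followed over time; top concentration of the series differs between compounds; % is set by controls: 0 for no effect and ±100 for the full control effect; nearly all actives have a fitted effect of over 35% in size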
Chain of Ubiquitin carboxyl-terminal hydrolase 1 (Homo sapiens) (O94782 whole entry, looked up): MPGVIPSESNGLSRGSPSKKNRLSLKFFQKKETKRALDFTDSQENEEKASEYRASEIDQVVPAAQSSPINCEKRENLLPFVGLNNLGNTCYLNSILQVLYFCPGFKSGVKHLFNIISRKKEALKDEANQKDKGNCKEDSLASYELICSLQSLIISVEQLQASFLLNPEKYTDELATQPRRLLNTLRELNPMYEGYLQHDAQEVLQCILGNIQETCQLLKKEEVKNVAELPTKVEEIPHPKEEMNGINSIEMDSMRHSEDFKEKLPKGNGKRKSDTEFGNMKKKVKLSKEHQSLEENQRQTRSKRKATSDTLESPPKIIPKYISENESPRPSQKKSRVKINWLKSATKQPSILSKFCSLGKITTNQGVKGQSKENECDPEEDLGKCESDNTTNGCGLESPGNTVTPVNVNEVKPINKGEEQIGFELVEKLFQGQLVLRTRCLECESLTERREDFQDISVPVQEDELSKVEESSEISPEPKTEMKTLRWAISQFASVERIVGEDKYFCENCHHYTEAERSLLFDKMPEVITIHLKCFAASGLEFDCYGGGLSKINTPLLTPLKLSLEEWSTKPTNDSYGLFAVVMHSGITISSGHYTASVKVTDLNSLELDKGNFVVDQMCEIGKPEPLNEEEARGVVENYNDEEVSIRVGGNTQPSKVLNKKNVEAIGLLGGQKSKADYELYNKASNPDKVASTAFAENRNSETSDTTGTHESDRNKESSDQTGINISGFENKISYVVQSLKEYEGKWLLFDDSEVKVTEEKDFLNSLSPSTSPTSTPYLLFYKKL
Method in brief: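 1nM USP1/UAF1 + cpd, 15 min RT; start w/ Ub-Rho 150nM final; kinetic FL 480/540 nm, 6 reads q60 s. Buffer 50mM HEPES pH 7.8, 0.5mM EDTA, 1mM TCEP, 0.01% Tween-20, 0.1 mg/ml BSA.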

[6] = Viability counterscreen for antagonist of constitutive androstane receptor (CAR) against the NCATS DSHEA and TCM libraries (AID 1794837);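 note: compound exposure lasted 24 h before viability reading; 0% is about no effect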
Method in brief: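 Cell viability, CellTiter-Fluor, Ex/Em 405/540 nm, 1 h at 37C. HepG2-CYP2B6-hCAR, 2,500 cells/well; cpds + CITCO 48 uM final (antagonist mode), 24 h, 37C/5% CO2.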

[7] = biological target: Nuclear receptor subfamily 1 group I member 3 (Homo sapiens) (UniProt Q14994); assay: Primary qHTS for agonist of constitutive androstane receptor (CAR) against the NCATS DSHEA and TCM libraries (AID 1794839); note: potency is the fitted concentration of half-maximal effect;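 for activation: HepG2 cells expressing human CAR with a CYP2B6 reporter plus PK11195 antagonist; 0% is about no effect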
Chain of Nuclear receptor subfamily 1 group I member 3 (Homo sapiens) (Q14994 whole entry, looked up): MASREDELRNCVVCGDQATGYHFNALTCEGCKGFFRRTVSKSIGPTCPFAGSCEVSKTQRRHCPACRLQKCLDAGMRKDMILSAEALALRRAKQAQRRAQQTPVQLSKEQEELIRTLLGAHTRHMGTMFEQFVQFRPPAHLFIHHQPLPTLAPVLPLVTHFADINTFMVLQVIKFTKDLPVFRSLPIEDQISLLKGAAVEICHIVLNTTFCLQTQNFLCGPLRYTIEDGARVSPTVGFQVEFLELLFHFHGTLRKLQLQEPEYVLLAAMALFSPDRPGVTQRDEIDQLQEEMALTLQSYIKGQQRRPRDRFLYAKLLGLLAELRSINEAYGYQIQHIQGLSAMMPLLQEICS
Method in brief: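 Luminescence from ONE-Glo luciferase was the agonist read-out in HepG2-CYP2B6-hCAR cells exposed 24 h to test substances. Wells also held the CAR antagonist PK11195 at 0.75 µM final. Viability was by CellTiter-Fluor fluorescence.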

[8] = HepG2 viability counterscreen (readout 2: ATP content) against the NCATS DSHEA and TCM libraries (AID 1794840); note: 0% is about no effect
Method in brief: (§1)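 1,000 HepG2 cells/well, 4 h attach; compounds ~24 h, 37C/5% CO2. Readout 1: GF-AFC 25 uM final, 30 min, fluorescence 380/510 nm. Readout 2: CellTiter-Glo, 30 min RT, luminescence.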

[9] = HepG2 viability counterscreen (readout 1: protease activity) against the NCATS DSHEA and TCM libraries (AID 1794841);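 note: cells exposed to compounds for about 24 h before the protease read; 0% is about no effect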
Method in brief: as §1

[10] = biological target: Cytochrome P450 3A4 (Homo sapiens) (UniProt P08684); assay: qHTS for inhibitors of CYP3A4 against the NCATS DSHEA and TCM libraries (AID 1919971); note: potency is the fitted concentration of half-maximal effect;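 for activity change, negative = inhibition: % is set by controls: 0 for no effect and ±100 for the full control effect; inhibition lowers luminescence from luciferin made by CYP3A4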
Chain of Cytochrome P450 3A4 (Homo sapiens) (P08684 whole entry, looked up): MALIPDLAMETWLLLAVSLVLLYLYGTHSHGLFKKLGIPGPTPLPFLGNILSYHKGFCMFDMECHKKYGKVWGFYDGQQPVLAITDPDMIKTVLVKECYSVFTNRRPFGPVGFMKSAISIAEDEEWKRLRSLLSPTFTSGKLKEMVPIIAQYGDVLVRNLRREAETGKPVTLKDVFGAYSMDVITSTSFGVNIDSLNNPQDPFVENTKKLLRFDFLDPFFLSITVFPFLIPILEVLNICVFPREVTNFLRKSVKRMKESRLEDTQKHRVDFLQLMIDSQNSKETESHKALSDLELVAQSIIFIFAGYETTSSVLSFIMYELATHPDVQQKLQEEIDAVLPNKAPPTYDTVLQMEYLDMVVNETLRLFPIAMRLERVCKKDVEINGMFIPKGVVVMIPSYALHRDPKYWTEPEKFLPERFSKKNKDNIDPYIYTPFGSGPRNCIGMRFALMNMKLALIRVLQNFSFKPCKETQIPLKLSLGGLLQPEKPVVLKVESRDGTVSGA
Method in brief: (§2)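 Luminescent P450-Glo format: compounds preincubated 15 min with enzyme and luciferin substrate, reaction run 30-45 min after NADPH regeneration solution. Intraplate controls: ketoconazole for CYP3A4 and CYP2C19, sulfaphenazole for CYP2C9.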

[11] = biological target: Cytochrome P450 2D6 (Homo sapiens) (UniProt P10635); assay: qHTS for inhibitors of CYP2D6 against the NCATS DSHEA and TCM libraries (AID 1919972); note: % is set by controls: 0 for no effect and ±100 for the full control effect
Chain of Cytochrome P450 2D6 (Homo sapiens) (P10635 whole entry, looked up): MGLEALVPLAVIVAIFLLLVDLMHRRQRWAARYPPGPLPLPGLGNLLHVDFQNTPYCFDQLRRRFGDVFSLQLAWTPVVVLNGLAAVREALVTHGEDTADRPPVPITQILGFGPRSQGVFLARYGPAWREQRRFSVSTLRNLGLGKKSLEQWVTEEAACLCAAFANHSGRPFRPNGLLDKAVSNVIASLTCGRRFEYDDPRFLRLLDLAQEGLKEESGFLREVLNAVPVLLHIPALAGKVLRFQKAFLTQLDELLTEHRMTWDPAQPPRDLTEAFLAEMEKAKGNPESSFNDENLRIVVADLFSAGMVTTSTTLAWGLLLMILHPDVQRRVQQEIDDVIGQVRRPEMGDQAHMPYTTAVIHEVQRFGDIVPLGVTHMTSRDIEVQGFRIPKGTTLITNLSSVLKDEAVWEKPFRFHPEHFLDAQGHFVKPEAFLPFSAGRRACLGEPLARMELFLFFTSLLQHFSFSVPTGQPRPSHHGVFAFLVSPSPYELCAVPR
Method in brief: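 Luminescent P450-Glo read-out of CYP2D6 turnover of a luciferin substrate after NADPH-driven reaction of 30-45 min at room temperature. Compounds were first preincubated 15 min with enzyme at titrated concentrations; quinidine was the intraplate control.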

[12] = biological target: Cytochrome P450 2C19 (Homo sapiens) (UniProt P33261); assay: qHTS for inhibitors of CYP2C19 against the NCATS DSHEA and TCM libraries (AID 1919974);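 note: luminescence from luciferin released by CYP2C19 oxidation of a pro-luciferin substrate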; note: potency is the fitted concentration of half-maximal effect
Chain of Cytochrome P450 2C19 (Homo sapiens) (P33261 whole entry, looked up): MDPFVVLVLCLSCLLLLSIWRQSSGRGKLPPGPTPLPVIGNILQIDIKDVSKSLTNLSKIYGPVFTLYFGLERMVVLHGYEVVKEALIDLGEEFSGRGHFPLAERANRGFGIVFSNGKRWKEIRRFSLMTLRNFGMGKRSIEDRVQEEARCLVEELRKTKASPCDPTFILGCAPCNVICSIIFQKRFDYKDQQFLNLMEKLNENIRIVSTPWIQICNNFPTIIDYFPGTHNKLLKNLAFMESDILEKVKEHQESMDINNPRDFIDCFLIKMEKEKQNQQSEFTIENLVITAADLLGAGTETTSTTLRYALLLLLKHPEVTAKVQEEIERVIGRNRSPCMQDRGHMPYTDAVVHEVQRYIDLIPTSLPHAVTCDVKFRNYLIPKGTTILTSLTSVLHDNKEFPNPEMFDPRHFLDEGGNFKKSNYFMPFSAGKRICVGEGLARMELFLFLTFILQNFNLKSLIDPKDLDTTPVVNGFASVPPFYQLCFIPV
Method in brief: as §2

[13] = KB-3-1 P-gp reporter qHTS against the NCATS DSHEA and TCM libraries (AID 1919975); note: 0% is about no effect
Method in brief: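 CellTiter-Glo luminescence viability readout; KB-3-1 parental cells, 500/well, attached ~4 h, then compound for ~72 h, 37C, 5% CO2. Bortezomib intraplate control.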

[14] = biological target: Cytochrome P450 1A2 (Homo sapiens) (UniProt P05177); assay: qHTS for inhibitors of CYPIA2 against the NCATS DSHEA and TCM libraries (AID 1919976); note: potency is the fitted concentration of half-maximal effect
Chain of Cytochrome P450 1A2 (Homo sapiens) (P05177 whole entry, looked up): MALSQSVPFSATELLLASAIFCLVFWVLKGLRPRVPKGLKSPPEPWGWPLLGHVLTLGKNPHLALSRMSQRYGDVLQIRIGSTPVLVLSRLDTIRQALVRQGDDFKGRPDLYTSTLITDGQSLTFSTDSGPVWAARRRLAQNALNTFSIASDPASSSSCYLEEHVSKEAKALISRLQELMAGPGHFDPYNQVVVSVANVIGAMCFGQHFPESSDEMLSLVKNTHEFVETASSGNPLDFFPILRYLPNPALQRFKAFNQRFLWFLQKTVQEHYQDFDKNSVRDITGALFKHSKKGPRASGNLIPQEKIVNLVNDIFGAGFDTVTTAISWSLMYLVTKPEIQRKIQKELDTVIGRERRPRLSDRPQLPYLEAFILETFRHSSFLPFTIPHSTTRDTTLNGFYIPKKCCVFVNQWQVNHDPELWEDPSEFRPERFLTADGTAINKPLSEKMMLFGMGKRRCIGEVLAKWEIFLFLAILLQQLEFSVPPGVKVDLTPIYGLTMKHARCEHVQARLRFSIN
Method in brief: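 Human CYP1A2 with pro-luciferin substrate (typically 100 mM KPO4), 15 min preincubation with compound, then 1x NADPH regeneration for 30-45 min at room temperature in the dark. Luciferin quantified by luciferase luminescence; furafylline intraplate control.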

[15] = qHTS Counterscreen for compound interference against the NCATS DSHEA and TCM libraries (AID 1919978); conditions: firefly luciferase detection reagent interference, luminescence;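 note: compounds preincubated with 1 µM D-luciferin or buffer before detection reagent; % of control where 0% means no effect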
Method in brief: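 Luminescence counterscreen for detection-kit interference: compounds at 19.5 nM–39.8 uM final, 15 min RT with 1 uM D-luciferin or buffer only; detection reagent added, 30 min RT, then read.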

[16] = Dual reporter qHTS for agonist of Pregnane X Receptor (hPXR) against the NCATS DSHEA and TCM libraries: Fluorescence readout (AID 1920058); note: 0% is about no effect
Method in brief: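 hPXR-Luc HepG2 cells, 2000/well in charcoal-stripped serum, attached 5 h, dosed for ~24 h at 37 °C. Fluorescence read is CellTiter-Fluor viability (Ex/Em 405/540 nm); rifampicin positive, tetraoctyl ammonium bromide (92 µM) cytotoxicity controls.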

[17] = biological target: Nuclear receptor subfamily 1 group I member 2 (Homo sapiens) (UniProt O75469); assay: Dual reporter qHTS for antagonist of Pregnane X Receptor (hPXR) against the NCATS DSHEA and TCM libraries: Luminescence Readout (AID 1920060);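 note: HepG2 cells carrying hPXR luciferase reporter stimulated with rifampicin at 2 µM; 0% is about no effect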
Chain of Nuclear receptor subfamily 1 group I member 2 (Homo sapiens) (O75469 whole entry, looked up): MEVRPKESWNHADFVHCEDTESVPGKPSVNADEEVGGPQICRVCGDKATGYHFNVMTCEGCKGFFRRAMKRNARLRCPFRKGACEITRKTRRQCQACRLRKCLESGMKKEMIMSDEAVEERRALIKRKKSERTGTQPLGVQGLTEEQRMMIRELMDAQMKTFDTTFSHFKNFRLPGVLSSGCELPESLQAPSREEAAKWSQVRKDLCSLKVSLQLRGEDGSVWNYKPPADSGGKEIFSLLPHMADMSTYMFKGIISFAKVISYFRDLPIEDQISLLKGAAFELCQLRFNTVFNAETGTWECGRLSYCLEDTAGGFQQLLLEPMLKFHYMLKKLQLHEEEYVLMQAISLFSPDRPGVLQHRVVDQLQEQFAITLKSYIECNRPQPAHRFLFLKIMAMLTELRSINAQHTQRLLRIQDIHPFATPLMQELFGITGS
Method in brief: (§3)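 hPXR-Luc HepG2 cells exposed 24 h at 37 C to compounds with 2 uM rifampicin in antagonist mode; luciferase luminescence measured by ONE-Glo, with CellTiter-Fluor viability read beforehand.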

[18] = Dual reporter qHTS for antagonist of Pregnane X Receptor (hPXR) against the NCATS DSHEA and TCM libraries: Fluorescence Readout (AID 1920061); note: 0% is about no effect
Method in brief: as §3

[19] = biological target: Lysosomal acid glucosylceramidase (Homo sapiens) (UniProt P04062); assay: Glucocerebrosidase-p2 (AID 348; in the data active = potency below about 10 µM; note: potency is the fitted concentration of half-maximal effect); conditions: purified GBA, blue fluorogenic substrate, 40 min
Chain of Lysosomal acid glucosylceramidase (Homo sapiens) (P04062 whole entry, looked up): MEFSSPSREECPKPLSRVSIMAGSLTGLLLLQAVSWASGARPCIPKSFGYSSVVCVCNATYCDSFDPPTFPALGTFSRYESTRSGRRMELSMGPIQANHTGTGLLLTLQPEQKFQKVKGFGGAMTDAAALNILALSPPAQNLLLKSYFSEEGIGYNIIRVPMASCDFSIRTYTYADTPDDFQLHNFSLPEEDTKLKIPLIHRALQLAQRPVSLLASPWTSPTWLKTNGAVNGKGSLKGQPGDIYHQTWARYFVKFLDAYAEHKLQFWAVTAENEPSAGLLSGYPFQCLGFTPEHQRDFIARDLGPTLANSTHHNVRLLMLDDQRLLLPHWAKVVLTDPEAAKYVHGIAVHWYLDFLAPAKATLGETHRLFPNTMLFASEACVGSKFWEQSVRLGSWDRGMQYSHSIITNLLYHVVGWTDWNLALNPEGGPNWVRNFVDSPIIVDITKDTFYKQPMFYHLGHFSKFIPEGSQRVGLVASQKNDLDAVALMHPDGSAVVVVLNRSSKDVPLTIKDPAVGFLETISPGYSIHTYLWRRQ
Method in brief: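 Compounds titrated from 0.6 nM upwards against 0.2 nM enzyme in pH 5.9 citric acid/KH2PO4, taurocholate, tween-20; blue fluorogenic substrate 80 uM, 40 min room temperature, stopped and read Ex 365/Em 440 for AC50.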

[20] = biological target: Mitogen-activated protein kinase 10 (Mus musculus) (UniProt Q61831); assay: JNK3 AlphaScreen Assay (AID 530; active = well fitted curve in either direction with a large enough effect, not every such curve was filed as active;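 note: kinase came from lysate of stimulated human HepG2 cells; signal reports phosphorylation of biotinylated GST-cJun 1-79 at Ser73 with 10 µM ATP; % is set by controls: 0 for no effect and ±100 for the full control effect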)
Method in brief: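 Inhibitors reduce antibody binding to phosphorylated biotin-cJun, lowering AlphaScreen luminescence. Lysates from HepG2 cells pre-activated by IL-1beta plus TNF-alpha supplied JNK3; compounds were titrated.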

COc1ccc2[nH]cc(CCNc3ncncc3-c3cccc(C#N)c3)c2c1
inactive: activity change, negative = inhibition [1] -18.6% | activity change, negative = inhibition [2] -10.2% | Potency [3] > 46 µM | Potency [4] > 46 µM | Potency [5]

CN(CC(=O)O)C(=N)N
inactive: outcome [6] | Potency [7] | outcome [8] | outcome [9] | Potency [10] | Potency [11] | Potency [12] | outcome [13] | Potency [14] | max response [15] -1.47% | outcome [16] | outcome [17]

O=C(/C=C/c1ccc(O)c(O)c1)O[C@@H]1CC(C(=O)O)=C[C@@H](O)[C@H]1O
inactive: outcome [6] | Potency [7] | outcome [8] | outcome [9] | Potency [10] | Potency [11] | Potency [12] | outcome [13] | Potency [14] | max response [15] 4.08% | outcome [16] | outcome [17] | outcome [18]

CC1(C)CC[C@]2(C(=O)O)CC[C@]3(C)C(=CCC4[C@@]5(C)CC[C@H](O)[C@@](C)(CO)C5CC[C@]43C)[C@H]2C1 (some centres not stated)
inactive: outcome [6] | Potency [7] | outcome [8] | outcome [9] | Potency [11] | outcome [13] | Potency [14] | max response [15] -0.0807% | outcome [16] | outcome [17] | outcome [18]

C=C/C(C)=C/C/C=C(\C)CCC=C(C)C
inactive: outcome [6] | Potency [7] | outcome [8] | outcome [9] | Potency [11] | outcome [13] | Potency [14] | max response [15] 2.78% | outcome [16] | outcome [17] | outcome [18]
active: Potency [10] 28.2 µM | Potency [12] 31.6 µM

C[C@@H]1O[C@@H](OC[C@H]2OC(Oc3c(-c4ccc(O)c(O)c4)oc4cc(O)cc(O)c4c3=O)[C@H](O)[C@@H](O)[C@@H]2O)[C@H](O)[C@H](O)[C@H]1O (some centres not stated)
inactive: outcome [6] | Potency [7] | outcome [8] | outcome [9] | Potency [10] | Potency [11] | Potency [12] | outcome [13] | Potency [14] | max response [15] -2.59% | outcome [16] | outcome [17]

C[C@@H]1CC[C@]2(C)CC[C@]3(C)C(=CC(=O)C4[C@@]5(C)CC[C@@H](O)[C@](C)(C(=O)O)C5CC[C@]43C)C2[C@H]1C (some centres not stated)
inactive: outcome [6] | Potency [7] | outcome [8] | outcome [9] | Potency [11] | outcome [13] | max response [15] 2.52% | outcome [16] | outcome [17] | outcome [18]

C=C1CC/C=C(/C)CC[C@@H]2[C@@H]1CC2(C)C
active: Potency [7] 7.08 µM | Potency [12] 3.55 µM | Potency [14] 3.55 µM
inactive: outcome [6] | outcome [8] | outcome [9] | Potency [11] | outcome [13] | max response [15] 1.11% | outcome [16] | outcome [17] | outcome [18]

COc1ccc(C(=O)O)cc1
inactive: outcome [6] | Potency [7] | outcome [8] | outcome [9] | Potency [10] | Potency [11] | Potency [12] | outcome [13] | Potency [14] | max response [15] -1.54% | outcome [16] | outcome [17] | outcome [18]

COc1ccc(Oc2ncc3nc(-c4ccccc4)c(=O)n(C[C@H]4CCCO4)c3n2)cc1
inactive: Potency [19] > 11.4 µM | activity change, negative = inhibition [2] -3.65% | Potency [3] > 9.22 µM | Potency [4] > 46 µM | Potency [20] | Potency [5]

Cn1c(=O)c(-c2ccc(Cl)cc2)nc2cncnc21
inactive: Potency [19] > 11.4 µM | activity change, negative = inhibition [1] -6.64% | activity change, negative = inhibition [2] -0.619% | Potency [3] > 9.22 µM | Potency [20] | Potency [5]

Cc1ccc(C(C)C)cc1
inactive: outcome [6] | Potency [7] | outcome [8] | outcome [9] | Potency [10] | Potency [11] | Potency [12] | outcome [13] | Potency [14] | max response [15] -0.622% | outcome [16] | outcome [17] | outcome [18]

CC(=O)OC1CC2CCC1(C)C2(C)C (configuration not stated)
inactive: Potency [5] | outcome [6] | Potency [7] | outcome [8] | outcome [9] | Potency [10] | Potency [11] | Potency [12] | outcome [13] | Potency [14] | max response [15] 3.9% | outcome [16] | outcome [17] | outcome [18]

CCCCCCCCCCCCCCCCCCCCCCCCCCCCCCO
inactive: viability change, negative = cytotoxic [6] -4.15% [at 5 µM] | activation [7] -23.2% [at 5 µM] | activity change, negative = cytotoxic [8] -1.11% [at 3.42 µM] | activity change, negative = inhibition [9] 5.84% [at 3.42 µM] | activity change, negative = inhibition [10] 9.22% [at 4.27 µM] | activity change, negative = inhibition [11] -0.757% [at 4.27 µM] | activity change, negative = inhibition [12] 9.51% [at 4.27 µM] | activity change, negative = inhibition [13] -11% [at 3.26 µM] | activity change, negative = inhibition [14] 15.7% [at 4.62 µM] | max response [15] -2.33% | activation [16] 1.05% [at 5 µM] | activity change, negative = inhibition [17] -14.7% [at 5 µM]
